Experimental data: ChEMBL document CHEMBL4513216, “Probing the Open Global Health Chemical Diversity Library for Multistage-Active Starting Points for Next-Generation Antimalarials” (ACS Infect Dis, 2020)
Screen size: about 68,000 compounds; about 2,700 (4%) showed an effect of 50% or more. The list comes from a sample in which strong results are over-represented; it also holds similar structures and randomly drawn compounds.

What follows are compounds tested on Plasmodium berghei (assay: Screen against P. berghei liver stage (PbLuc), transformed with Luciferase, at 2uM). Settings: tested at 2 uM.
Format: functional, HepG2
Work on CN1CC2(CCN(C(=O)c3ccc4nonc4c3)CC2)CC1=O yielded an INHIBITION of 10.02%. Compound O=C(NCCc1cc2nc(-c3ccncc3)ccn2n1)C1CCOCC1 has an INHIBITION of 9.9%. Work on COCCN1CCC2(CC1)CC(NC(=O)CN(C)C)c1ccccc1O2 (stereo not given) yielded an INHIBITION of 48.52%. Compound CCC1CN(Cc2nnc(C3CC3)o2)CCN1CCOC (stereo not given) has an INHIBITION of 66.64%. Compound CC(C)NS(=O)(=O)c1cc(C(=O)O)cc(-c2ccccc2CO)c1 has an INHIBITION of 76.6%. O=C(NCCN1CCOCC1)c1ccc(-n2ccc3ccccc32)s1 showed an INHIBITION of 52.4%. Work on CCC(C)N1C(=O)c2ccc(C(=O)NCCc3c[nH]cn3)cc2C1=O (stereo not given) yielded an INHIBITION of 35.09%. Work on CC(C)Cc1cc(NC(=O)c2ccc(=O)[nH]n2)n(C)n1 yielded an INHIBITION of -19.76%. For CN1C[C@@H](n2cnc(-c3ccccc3)c2-c2nccn2C)C[C@H]1C(=O)O, the INHIBITION was 28.07%. CC1(C)CNC(=O)CN(C(=O)Cc2ccccc2)C1 gave an INHIBITION of 30.56%. Cc1cnc(Nc2cccc(C3CCCN3Cc3cn(C)nc3C)n2)s1 (stereo not given) was tested, and the INHIBITION was -15.38%. In the case of CCc1nc(CN(C)C2CCN(CCn3cccn3)C2)no1 (stereo not given), the INHIBITION was 51.94%. With N[C@@H]1CCC[C@@H](Oc2ccc(F)cc2Oc2ccccc2)[C@@H]1O the INHIBITION was 61.99%. O=c1cccnn1CC1CN(CC2CCCC2)Cc2nccn2C1 (stereo not given) showed an INHIBITION of 52.83%. Compound COCc1noc(CN2CC(Cc3ccccc3)CC2=O)n1 (stereo not given) has an INHIBITION of 14.12%. O=C(Nc1ccc(-c2csnn2)cc1)N1CCC(N2CCCC2)C1 (stereo not given) was tested, and the INHIBITION was -55.13%. Cn1cc(CN2CCC(F)(F)C3(CCN(c4ncccn4)C3)C2)cn1 (stereo not given) was tested, and the INHIBITION was 11.54%. For CCc1ncncc1C(=O)N1CCCC(n2nc(C)nc2C)C1 (stereo not given), the INHIBITION was -26.85%. Compound CCOc1ccc(Cl)c(C(=O)NCc2ccc(C(=O)NC)cc2)n1 has an INHIBITION of 23.92%. Work on CN(C)C(=O)N1C[C@H]2CC[C@@H](C1)N(C(=O)c1c(Cl)cccc1Cl)C2 yielded an INHIBITION of -42.12%. With CNC(=O)C1(CCCc2cccnc2)CCCCN1 (stereo not given) the INHIBITION was 32.95%. Work on Cc1cccc(C(=O)N2CCc3c(CN(C)C)nn(C)c3C2)n1 yielded an INHIBITION of -27.08%. OCC1(Cc2ccc(Cl)cc2)CCN(Cc2ccccc2O)CC1 was tested, and the INHIBITION was -58.31%. Work on Cc1cc(C(=O)NC(C)Cc2cccc(Cl)c2)n(C)n1 (stereo not given) yielded an INHIBITION of -16.65%. CCc1ccc(CCNc2ncnc3c2CCN(C(=O)C2CC2)C3)cc1 gave an INHIBITION of 55.66%. NS(=O)(=O)CCNC(=O)c1nnn(-c2ccccc2)c1C1CC1 gave an INHIBITION of 2.39%. For COc1cccc(C(=O)NC(C)CCN2CCOCC2)c1F (stereo not given), the INHIBITION was -22.65%. Compound Cc1nn2cnnc2c(C)c1CCC(=O)Nc1nc2c(s1)CCC2 has an INHIBITION of -4.37%. Compound CCn1cc(S(=O)(=O)N2CCC3(CCCN(CC4CCC4)C3=O)C2)cn1 (stereo not given) has an INHIBITION of 13.58%. CCOc1ncccc1C(=O)N1CCC(Nc2ccc(C)nn2)CC1 gave an INHIBITION of -23.94%. Cc1cccc(C2(NCCCS(C)(=O)=O)CCCC2)c1 gave an INHIBITION of 36.28%. With CSCC(C)NS(=O)(=O)c1ccc(C)c(N(C)C)c1 (stereo not given) the INHIBITION was -1.57%. COc1ncc(NCc2ccc(F)cc2)cc1C(N)=O showed an INHIBITION of 17.18%. CN1CCN(C(=O)C2(NC(N)=O)CCCCC2)Cc2ccccc21 gave an INHIBITION of 50.61%. In the case of Cc1cc(C)n(CC2CCCN2C(=O)Cc2c(C)nn(C)c2C)n1 (stereo not given), the INHIBITION was -15.05%.
